This is a sample that favours compounds with a hit; in the whole collection about 3.2% have one here.
PAX8 reporter: lowers PAX8-driven luciferase in RMG-I cells; actives 1.2% (n = 360,000); AID 652154; RMG-I TPO-luciferase reporter, SteadyGlo, 24 h; inhibition, % at 12.6 µM;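 active = mean replicate inhibition at least 60% with every replicate also reaching 60%; inconclusive = only one of the two criteria is met; inactive = mean below 60% and not all replicates reaching 60%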;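 note: luciferase light reporting Pax8 driven TPO promoter activity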
LGR2 inh: inhibitors of bursicon-induced Drosophila LGR2 receptor cAMP signaling; HEK293 LGR2, CRE-luciferase, bursicon-stimulated, 4 h; inhibition, % at 9.99 µM; actives 0.35% (n = 380,000);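 active = drop in luminescence signal, shown as inhibition above about 50% in the replicate tests, limit read from the data, passing the limit was not always enough; inconclusive = probably only some replicates passing the limit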;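 note: agonist challenge used bursicon conditioned medium at about half maximal strength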
EWS-Fli inh: blocks EWS/Fli oncoprotein-driven transcription | AID 651661 | inhibition, % at 12.6 µM | actives 0.67% (n = 350,000) | A673 NR0B1-luciferase reporter, viability-normalised;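 active = mean inhibition of at least 50% after viability correction, with every replicate also passing that limit; inconclusive = mean reaches 50% but only one of two replicates passes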;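 note: firefly luciferase signal divided by Alamar Blue viability fluorescence both relative to DMSO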
TROY signal inh: inhibitors of TROY-dependent NF-kB signaling; Q293 LMP1-TROYcd NF-kB luciferase reporter, 4 h; inhibition, % at 10 µM; actives 0.98% (n = 360,000); AID 1347056;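 active = compounds whose plate-normalised and pattern-corrected inhibition of the luciferase reporter signal at the single screening dose is 50% or more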
EBV LMP1 NFkB: reduces LMP1-driven NF-kappaB luciferase signal | LMP1-induced NF-kappaB luciferase reporter cells, luminescence | inhibition, % at 12.5 µM | actives 0.69% (n = 350,000) | AID 504558; in the data active = inhibition above about 41%; inconclusive = no clear call, values can overlap the other calls
TWEAK Fn14 block: blocks TWEAK-Fn14 interaction in a reporter cell assay; TWEAK-stimulated Fn14 reporter cells, luciferase luminescence, 8 h; inhibition, % at 10 µM; actives 2% (n = 360,000); AID 1159606; in the data active = inhibition above about 50%
A number is an active result; - = inactive; ? = inconclusive; . = no result given.

SMILES	PAX8 reporter	LGR2 inh	EWS-Fli inh	TROY signal inh	EBV LMP1 NFkB	TWEAK Fn14 block
COc1cccc(OCCN2CCN(c3ncnc4c3cnn4-c3ccccc3)CC2)c1	-	.	.	-	-	57
Cc1ccc(S(=O)(=O)N2CCOCC2)cc1C(=O)OCC(=O)c1c(N)n(C)c(=O)n(C)c1=O	-	.	-	-	-	-
C[C@H](CO)N1C[C@H](C)[C@@H](CN(C)S(=O)(=O)c2cccs2)Oc2ccc(NC(=O)Cc3ccccc3)cc2CC1=O	-	-	-	.	.	.
CCOc1ccc(C(=O)c2cc([N+](=O)[O-])ccc2N2CCOCC2)cc1	91	-	-	-	-	-
COc1ccc(C(C#N)=C2C=CC(=NO)C=C2)cc1	-	-	-	-	-	-
S=C(NC1CC1)NC1CCCc2ccccc21 (stereo not given)	-	-	-	-	-	-
Cc1nnc(NC(=O)CSc2nnc(Cc3cccn3C)n2CCc2ccccc2)s1	.	-	-	-	66	-
C[C@@H]1CN([C@@H](C)CO)C(=O)c2cc(NC(=O)Cc3ccccc3)ccc2O[C@@H](C)CCCCO[C@@H]1CN(C)Cc1ccccc1	-	-	-	.	.	.
COC(=O)[C@]1(C)CCC[C@@]2(C)C3CC[C@@]4(C)C[C@]3(CCC21)CC(=O)N4 (stereo not given in full)	-	-	-	-	-	-
Cn1nnnc1SCc1cn2cccnc2n1	.	.	.	.	-	87
COc1ccccc1C#Cc1ccc([C@H]2[C@@H](CO)N(C(=O)C3CCCC3)[C@H]2C#N)cc1	.	-	-	.	.	.
C[C@H](CO)N1C[C@H](C)[C@H](CN(C)S(=O)(=O)c2ccc(Cl)cc2)Oc2c(NC(=O)Nc3ccc(F)cc3)cccc2C1=O	91	.	-	.	.	.
COc1ccc(NC(=O)C(=O)NCC2CCCN2S(=O)(=O)c2ccc(C)cc2)cc1 (stereo not given)	104.2	-	56.4	-	-	-
C[C@@H]1CN([C@@H](C)CO)C(=O)c2cc(NS(=O)(=O)c3cn(C)cn3)ccc2O[C@@H](C)CCCCO[C@H]1CN(C)C	-	.	.	.	.	.
C[C@@H]1CN([C@@H](C)CO)S(=O)(=O)c2ccc(C#Cc3ccccc3F)cc2O[C@H]1CN(C)CC1CCOCC1	94.1	-	-	.	.	.
CC[C@H](C)Cc1cn([C@@H](CCCCNC(=O)OC(C)(C)C)C(=O)NCCCCCCCCCCC(=O)N2CCN(C(=O)OC(C)(C)C)CC2)nn1	-	.	-	-	-	59.0
C[C@H]1CN([C@@H](C)CO)S(=O)(=O)c2ccc(C3=CCCC3)cc2O[C@H]1CN(C)C(=O)c1cccnc1	.	-	-	.	.	.
C[C@@H]1CN([C@@H](C)CO)C(=O)Cc2cc(N(C)C)ccc2O[C@H]1CN(C)Cc1ccc(Oc2ccccc2)cc1	81.5	-	-	.	.	.
CN(C)S(=O)(=O)c1ccc(-c2csc(N/N=C/c3ccc(O)cc3)n2)cc1	-	-	56	69	-	99
O=C(Nc1ccc(Cl)cc1)c1cc2c(cc1O)[nH]c1ccccc12	-	-	-	55	-	82
O=C(Cn1ncc(Cl)c(Cl)c1=O)N1CCN(S(=O)(=O)c2ccc3ccccc3c2)CC1	97.2	-	.	66.9	-	96.7
FC(F)(F)c1nc2ccccc2n2c(-c3ccc(Cl)cc3)nnc12	.	.	.	-	53	-
C#C[C@]1(O)CCC2C3CCC4=Cc5oncc5CC4(C)C3CCC21C (stereo not given in full)	-	.	-	51	-	-
Cc1cc(N)nc(=O)n1C1CC(O)C(CO)O1 (stereo not given)	-	-	-	-	86.7	-
Cc1cc(C)n2nc(C(=O)NCc3cccc(C(F)(F)F)c3)nc2n1	-	-	-	51	-	-
SMILES	PAX8 reporter	LGR2 inh	EWS-Fli inh	TROY signal inh	EBV LMP1 NFkB	TWEAK Fn14 block
C[C@H](CO)N1C[C@H](C)[C@H](CN(C)C(=O)Nc2ccccc2)OCc2cn(nn2)CCCC1=O	.	-	-	.	.	.
CC(C)(C)OC(=O)NCCCCCNC(=O)c1[nH]cnc1C(=O)Nc1cc(Br)ccc1F	?	-	-	-	-	76
CCCC(=O)NC(c1cccc([N+](=O)[O-])c1)c1ccc2cccnc2c1O (stereo not given)	78	-	-	-	68	-
CCCSc1nc(N2CCOCC2)c2c(c1C#N)CCCC2	-	.	.	-	-	-
O=C(C[C@H]1CC[C@@H]2[C@H](COC[C@@H](O)CN2Cc2cccc(C(F)(F)F)c2)O1)NCc1ccc(F)cc1	-	-	-	.	.	.
C[C@H](CO)N1C[C@H](C)[C@H](CN(C)S(=O)(=O)c2ccc(Cl)cc2)OCCCC[C@H](C)Oc2ccc(NS(=O)(=O)c3ccc(Cl)cc3)cc2C1=O	81	-	-	.	.	.
Cc1ccc2sc(N(CCCN(C)C)C(=O)CCS(=O)(=O)c3ccccc3)nc2c1C	81	-	.	-	-	63
Cc1ccc(C(=O)Nc2sc3c(c2C(=O)O)CCCCC3)o1	.	-	.	-	-	65
Cc1ccccc1-c1cnc2c(c1)C(=O)N([C@@H](C)CO)C[C@@H](C)[C@H](CN(C)Cc1cncnc1)O2	-	-	-	.	.	.
CC1CCN(Cc2c(C(=O)N/N=C/c3cc(Br)ccc3O)nnn2-c2nonc2N)CC1	?	-	-	-	49.1	-
CO[C@H]1CN(C)C(=O)c2ccc(NS(=O)(=O)c3ccc(C)cc3)cc2OC[C@H](C)NC[C@@H]1C	.	-	-	.	.	.
CCC(=O)Nc1cc(C(=O)O)ccc1S(=O)(=O)c1ccc(C)cc1	64	-	-	-	-	-
CN(C)Cc1cn(CC[C@@H]2CC[C@H](N)[C@@H](CO)O2)nn1	-	-	-	.	.	.
C[C@@H]1CN([C@@H](C)CO)C(=O)c2cc(NC(=O)Cn3cnnn3)ccc2O[C@H]1CN(C)C(=O)Nc1ccc2c(c1)OCO2	.	-	-	.	.	.
CC(=O)n1cc(N(C(=O)CCl)c2ccccc2)c2ccccc21	109	-	-	-	-	66
N#CCSc1n[nH]c2nc3c(c(=O)n12)C1(CCCCC1)Cc1ccccc1-3	-	-	-	50	-	-
CCCNC(=O)[C@H]1[C@H](CO)[C@H]2Cn3c(ccc(-c4ccncc4)c3=O)[C@@H]1N2C(=O)CC1CC1	-	-	-	.	.	.
O=c1c2ccccc2oc2cc(C#Cc3ccccn3)ccc12	-	-	-	-	-	64.6
C[C@H](O)C#Cc1ccc2c(c1)O[C@@H](CN(C)Cc1ccc(-c3ccccc3)cc1)[C@@H](C)CN([C@@H](C)CO)S2(=O)=O	89	-	-	.	.	.
COc1ccc(-c2ccccc2[C@@H]2[C@H](C#N)N(C(=O)C3CC3)[C@H]2CO)cc1	-	-	-	.	.	.
C[C@@H]1CN([C@H](C)CO)C(=O)c2cc(NC(=O)Nc3ccc(C(F)(F)F)cc3)ccc2O[C@H]1CN(C)Cc1ccc(Cl)c(Cl)c1	-	-	-	-	-	52.7
CCCNC(=O)N[C@@H]1CC[C@H](CCn2cc(C3CCCCC3)nn2)O[C@@H]1CO	-	-	-	.	.	.
CCCc1ccc(-c2ccc(F)c(N)c2)nc1	.	79	.	63	69	89
CCN1[C@H](C(=O)NCCc2cn(C)cn2)[C@@H](CO)[C@@H]2Cn3c(ccc(-c4ccncc4)c3=O)[C@@H]21	-	-	-	.	.	.
